Potency, activity change, negative = inhibition and activity, negative = inhibition data for 14 compounds are collected here from PubChem BioAssay (NCATS).

Unmarked numbers belong to inactive results. Results filed as inconclusive are left out. The source made the active and inactive calls. Unless noted, calls come from the whole dose curve; as a rule, active = well fitted curve in either direction with a large enough effect (not every such curve was filed as active); inconclusive = small, poorly fitted or top-dose-only effect, or another doubt; inactive = flat fitted curve, though single readings scatter. Bounds are passed on as bounds.

For assay [1], the target named is Lysosomal acid glucosylceramidase (Homo sapiens) (UniProt P04062). Description: Glucocerebrosidase-p2 (AID 348; in the data active = potency below about 10 µM; note: potency is the fitted concentration of half-maximal effect). The note with it: purified GBA, blue fluorogenic substrate, 40 min. The essentials: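 Normal human glucocerebrosidase (0.2 nM) with blue fluorogenic substrate (80 uM final) in citrate/phosphate pH 5.9 with 10mM sodium taurocholate, 0.01% tween-20; 40 min RT, NaOH/glycine stop; fluorescence Ex 365/Em 440; AC50 from a titration from 0.6 nM upwards.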

Assay [2] can be described thus: AP1 Signaling Pathway (AID 357).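 Note: ME-180 reporter cells stimulated with EGF at its EC50 level; % is set by controls: 0 for no effect and ±100 for the full control effect.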 Particulars: ME-180 AP-1-bla reporter, EGF-induced, beta-lactamase ratio, 5 h; at 7.69 µM (top of the series) unless noted. The essentials:
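AP-1-bla ME-180 cells, Opti-MEM + 0.5% dialyzed FBS, plated overnight 37 °C. Cpd titration + EC50 EGF, 5 h 37 °C. CCF4 2.5 h RT; ex 405, em 460/530 ratio → %activity, AC50.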

Assay [3] has as its target Cytochrome P450 1A2 (Homo sapiens) (UniProt P05177). Description: p450-cyp1a2 (AID 410; calls by dose curve; note: potency is the fitted concentration of half-maximal effect;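 for activity change, negative = inhibition: -100% = full effect of reference inhibitor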). The note with it: recombinant CYP1A2, luciferin-ME demethylation, luminescence; series mostly up to 11.4 µM. In short, it runs like this:
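Luminescent demethylation readout: Luciferin-ME (100uM, equal to Km) turned over by 20nM CYP1A2 for 60 min at room temperature after NADPH regeneration addition, following 10 min compound preincubation. Normalization used 57 uM furafylline as full inhibition.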

Assay [4] in a line: NFAT Signaling Pathway (AID 444).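 Note: carbachol stimulus at about its EC50 of 1 µM final; % is set by controls: 0 for no effect and ±100 for the full control effect.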 The note with it: Jurkat NFAT-bla M1, carbachol, beta-lactamase ratio, 5 h; at 7.69 µM (top of the series) unless noted. In short, it runs like this:
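Jurkat cells carrying an NFAT-driven β-lactamase reporter and co-transfected muscarinic M1 receptor were treated with compound plus carbachol (1 uM final, an EC50 level) for 5 h at 37 °C. CCF4 loading followed for 1 h at RT; 460/530 nm ratio gave %activity.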

A short description of assay [5]: Stat Signaling Pathway (AID 446).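 Note: ME-180 cervical cancer cells given 40 pM IL-6 alongside compound; SIE-controlled beta-lactamase reporter measured as 460/530 nm FRET emission ratio; % is set by controls: 0 for no effect and ±100 for the full control effect.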 The note with it: ME-180 (cervical carcinoma) SIE beta-lactamase reporter, IL-6 stimulated, 5 h; at 7.69 µM (top of the series) unless noted. In short, it runs like this: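 Compound effects on IL-6-induced STAT reporter activity were measured in ME-180 cells. After overnight culture, cells were co-treated with 40 pM IL-6 for 5 hrs before beta-lactamase substrate loading at room temperature.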

The target of assay [6] is Glucocorticoid receptor (Homo sapiens) (UniProt P04150). Description: GR-GFP Redistribution (AID 450;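 active = compounds whose dose series gives a full or clear partial fitted curve of increased nuclear translocation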; note: potency is the fitted concentration of half-maximal effect). Particulars: U2OS GR-GFP nuclear translocation, laser cytometry, 2 h.
The target is the same in assay [7]. The experiment in a line: GR-EFC Redistribution (AID 451; calls by dose curve; note: potency is the fitted concentration of half-maximal effect). Particulars: CHO-K1 GR-EFC translocation, beta-gal luminescence, 2 h. In short, it runs like this:
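CHO-K1 cells stably expressing nuclear-localized β-gal enzyme acceptor and GR fused C-terminally to the enzyme donor fragment; ligand-driven nuclear translocation restores β-gal by complementation. Compounds titrated up to 46 uM final, 2 h at 37 °C; luminescence read.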

In assay [8] the target is Mitogen-activated protein kinase 10 (Mus musculus) (UniProt Q61831). Description: JNK3 AlphaScreen Assay (AID 530).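 Note: kinase came from lysate of stimulated human HepG2 cells; signal reports phosphorylation of biotinylated GST-cJun 1-79 at Ser73 with 10 µM ATP; % is set by controls: 0 for no effect and ±100 for the full control effect.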 The note with it: JNK3 lysate, c-Jun phosphorylation; series mostly up to 11.4 µM. The essentials:
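Phosphorylation of biotinylated GST-cJun(1-79) at Ser73 is measured by AlphaScreen proximity luminescence. Enzyme is JNK3 in HepG2 lysates activated with interleukin-1beta and tumor necrosis factor alpha; ATP is 10 uM final.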
For orientation: Alpha assays give light when donor and acceptor beads are brought close together.

For assay [9], the target named is 3',5'-cyclic-AMP phosphodiesterase 4B (Homo sapiens) (UniProt Q07343). The experiment in a line: qHTS Assay for Inhibitors of PDE-IV (AID 607; active = well fitted activation curve with a large enough effect in the main read-out, with a control signal flat, not every such curve was filed as active; note: % of control where 0% means no effect). Particulars: HEK293 ACTOne CNG channel cells, membrane potential fluorescence; series mostly up to 22.9 µM. The essentials: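 ACTOne HEK293 cells carry a modified cAMP-gated CNG channel and express endogenous PDE4; plated 1000 cells/well, compounds up to 22.9 uM final. Membrane-potential dye fluorescence (ex 535/em 590) was read; parental cells received 10 uM forskolin + 100 uM RO 20-1724.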
A general note: qHTS replaces the single test concentration by a dilution series.

Sequence of Lysosomal acid glucosylceramidase (Homo sapiens) (P04062 whole entry, looked up): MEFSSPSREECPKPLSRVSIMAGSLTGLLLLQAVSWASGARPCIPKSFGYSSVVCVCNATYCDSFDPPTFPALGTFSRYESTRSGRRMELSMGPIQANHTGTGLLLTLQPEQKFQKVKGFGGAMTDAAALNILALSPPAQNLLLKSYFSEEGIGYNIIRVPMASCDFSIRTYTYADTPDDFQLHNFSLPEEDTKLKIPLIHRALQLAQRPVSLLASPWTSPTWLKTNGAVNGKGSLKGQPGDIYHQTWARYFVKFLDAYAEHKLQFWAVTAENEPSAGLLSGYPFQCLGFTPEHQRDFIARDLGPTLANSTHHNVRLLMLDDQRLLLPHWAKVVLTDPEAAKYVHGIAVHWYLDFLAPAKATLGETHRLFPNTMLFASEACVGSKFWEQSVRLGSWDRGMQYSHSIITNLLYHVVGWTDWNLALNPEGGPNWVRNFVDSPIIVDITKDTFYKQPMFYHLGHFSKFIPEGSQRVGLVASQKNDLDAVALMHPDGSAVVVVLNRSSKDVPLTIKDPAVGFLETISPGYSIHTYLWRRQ
Sequence of 3',5'-cyclic-AMP phosphodiesterase 4B (Homo sapiens) (Q07343 whole entry, looked up): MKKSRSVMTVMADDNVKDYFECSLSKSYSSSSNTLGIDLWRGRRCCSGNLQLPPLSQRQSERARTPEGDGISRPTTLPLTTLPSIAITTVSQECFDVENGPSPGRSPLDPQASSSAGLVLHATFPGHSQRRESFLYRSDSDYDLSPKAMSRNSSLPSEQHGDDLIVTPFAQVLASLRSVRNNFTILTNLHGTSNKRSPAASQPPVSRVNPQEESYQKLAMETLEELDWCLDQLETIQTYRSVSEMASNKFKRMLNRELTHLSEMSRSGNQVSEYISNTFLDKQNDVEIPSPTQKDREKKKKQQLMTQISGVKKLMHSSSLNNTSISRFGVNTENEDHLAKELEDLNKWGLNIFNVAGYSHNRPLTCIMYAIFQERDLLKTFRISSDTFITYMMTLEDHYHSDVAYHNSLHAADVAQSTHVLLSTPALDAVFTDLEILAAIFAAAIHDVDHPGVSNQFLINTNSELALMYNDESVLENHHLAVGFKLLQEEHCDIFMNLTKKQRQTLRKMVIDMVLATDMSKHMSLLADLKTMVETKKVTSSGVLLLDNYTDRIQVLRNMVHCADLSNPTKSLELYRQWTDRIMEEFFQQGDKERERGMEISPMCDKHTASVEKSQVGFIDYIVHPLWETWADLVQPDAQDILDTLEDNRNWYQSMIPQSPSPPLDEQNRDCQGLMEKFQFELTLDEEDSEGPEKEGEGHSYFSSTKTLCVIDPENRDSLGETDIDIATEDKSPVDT
Sequence of Cytochrome P450 1A2 (Homo sapiens) (P05177 whole entry, looked up): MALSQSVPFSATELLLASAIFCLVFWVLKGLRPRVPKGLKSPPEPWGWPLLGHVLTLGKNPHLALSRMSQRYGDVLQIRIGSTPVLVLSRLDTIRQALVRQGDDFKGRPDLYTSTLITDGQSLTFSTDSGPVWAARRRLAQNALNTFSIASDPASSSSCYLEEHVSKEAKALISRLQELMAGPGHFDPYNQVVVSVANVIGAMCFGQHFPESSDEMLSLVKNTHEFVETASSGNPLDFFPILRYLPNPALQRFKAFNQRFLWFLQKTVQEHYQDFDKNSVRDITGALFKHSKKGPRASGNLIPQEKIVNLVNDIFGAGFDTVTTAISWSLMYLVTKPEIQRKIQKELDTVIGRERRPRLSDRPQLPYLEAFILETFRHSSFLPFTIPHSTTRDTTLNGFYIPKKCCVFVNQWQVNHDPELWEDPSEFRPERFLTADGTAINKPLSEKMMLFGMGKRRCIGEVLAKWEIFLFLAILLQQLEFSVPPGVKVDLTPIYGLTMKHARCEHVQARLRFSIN
Sequence of Glucocorticoid receptor (Homo sapiens) (P04150 whole entry, looked up): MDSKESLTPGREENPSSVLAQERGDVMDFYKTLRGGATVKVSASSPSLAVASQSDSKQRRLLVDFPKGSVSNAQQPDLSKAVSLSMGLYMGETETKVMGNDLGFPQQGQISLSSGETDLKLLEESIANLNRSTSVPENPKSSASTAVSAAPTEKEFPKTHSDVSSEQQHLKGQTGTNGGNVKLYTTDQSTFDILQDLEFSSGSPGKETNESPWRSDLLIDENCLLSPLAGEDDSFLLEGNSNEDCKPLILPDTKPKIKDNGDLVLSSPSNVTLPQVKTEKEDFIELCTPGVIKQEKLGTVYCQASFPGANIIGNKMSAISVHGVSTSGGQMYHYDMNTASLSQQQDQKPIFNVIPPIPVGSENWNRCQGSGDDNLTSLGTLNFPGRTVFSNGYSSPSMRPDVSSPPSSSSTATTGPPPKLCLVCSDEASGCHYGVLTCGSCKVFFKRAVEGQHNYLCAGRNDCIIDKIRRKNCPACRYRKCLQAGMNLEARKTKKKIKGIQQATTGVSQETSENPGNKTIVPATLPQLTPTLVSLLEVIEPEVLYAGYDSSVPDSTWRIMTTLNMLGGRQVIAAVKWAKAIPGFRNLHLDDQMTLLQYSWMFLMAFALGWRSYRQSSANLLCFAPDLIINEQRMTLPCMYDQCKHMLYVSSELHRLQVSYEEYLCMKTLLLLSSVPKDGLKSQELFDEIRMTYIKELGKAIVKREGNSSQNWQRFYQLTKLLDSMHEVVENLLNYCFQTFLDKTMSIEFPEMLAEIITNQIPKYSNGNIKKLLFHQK

For the compound `O=C1C2[C@@H](c3ccccc3)N[C@@H](c3ccccc3)C1[C@H](c1ccccc1)N[C@H]2c1ccccc1`, the Potency in assay [1] was greater than 11.4 µM; in assay [6], greater than 46 µM; in [7] it was greater than 9.22 µM. Also, the activity change, negative = inhibition is -5.02% in [2] and 3.11% in assay [4]. For the same compound, the Potency entry in assay [3], in assay [8] and in assay [9] was “inactive” each time. The activity, negative = inhibition in assay [5] was 1.27%.
With `O=C1Nc2ccccc2C1=Nc1cccc2ncccc12`, the Potency in [1] is greater than 11.4 µM; in assay [3], 3.98 µM (active); in assay [6] it was greater than 46 µM; in assay [7] it was greater than 9.22 µM. The activity change, negative = inhibition in [2] was 5.64%; in assay [4], -3.54%. Besides, in [5], the activity, negative = inhibition was 2.41%. Moreover, the Potency result in assay [8] and in [9] was “inactive” each time.
`CC1=C[N+](=O)c2ccccc2[N+]1=O`: the Potency is greater than 11.4 µM in assay [1], 6.31 µM (active) in assay [3], greater than 46 µM in assay [6] and greater than 9.22 µM in assay [7]. Further, the activity change, negative = inhibition in assay [2] was 5.1%; in [4], 13.8%. Besides, in assay [5], the activity, negative = inhibition was 0.919%. In addition, the Potency entry in assay [8] and in assay [9] was “inactive” each time.
For `Cc1ccc(S(=O)(=O)NCc2cccc([N+](=O)[O-])c2)cc1`, the Potency in assay [1] was greater than 11.4 µM; in [3], 3.98 µM (active); in assay [6], greater than 46 µM; in [7], greater than 9.22 µM. For the same compound, the activity change, negative = inhibition is -2.52% in assay [2] and 6.53% in [4]. The activity, negative = inhibition in assay [5] was 2.25%. The Potency entry in assay [8] and in assay [9] was “inactive” throughout.
Turning to `O=C(O)[C@@H]1[C@@H](C(=O)NCc2ccccn2)[C@@H]2C=C[C@@H]1O2`, the Potency was greater than 11.4 µM in [1], greater than 46 µM in assay [6] and greater than 9.22 µM in assay [7]. Further, the results for the activity change, negative = inhibition in [2], in assay [3] and in [4] were -9.66%, -0.1% [at 2.29 µM] and -3.89%, respectively. The activity, negative = inhibition in assay [5] was -3.58%. Moreover, the Potency result in [8] and in assay [9] was “inactive” each time.
Take `CS(=O)(=O)N(CC(=O)O)Cc1ccccc1`: the Potency was greater than 11.4 µM in [1], greater than 46 µM in assay [6] and greater than 9.22 µM in [7]. The activity change, negative = inhibition in [2] was 13.2%; in assay [4], 14.9%. For the same compound, the Potency result in assay [3], in [8] and in assay [9] was “inactive” throughout. The activity, negative = inhibition in [5] was 10.2%.
On to `O=CN[C@@H](Cc1cnc[nH]1)C(=O)O`, for which the Potency in assay [1] is greater than 11.4 µM; in assay [6], greater than 46 µM; in assay [7] it was greater than 9.22 µM. Moreover, the activity change, negative = inhibition in [2] is 4.13%; in assay [4] it was 2.87%. The Potency entry in [3], in [8] and in assay [9] was “inactive” in each case. The activity, negative = inhibition in assay [5] is 0.427%.
As to `CC(C)[C@@H](C)/C=C\[C@@H](C)[C@@H]1CC[C@H]2C3=CC=C4C[C@@H](O)CC[C@]4(C)[C@H]3CC[C@]21C`, the results for the Potency in assay [1], in assay [6] and in assay [7] were greater than 11.4 µM, greater than 46 µM and greater than 9.22 µM, respectively. Moreover, the activity change, negative = inhibition in assay [2] is -3.49%; in assay [4], 25.1%. In addition, the Potency result in [3], in [8] and in assay [9] was “inactive” in each case. In assay [5], the activity, negative = inhibition is -5.31%.
`Cc1n[nH]c2ccccc2c1=O`: the Potency is greater than 11.4 µM in assay [1], 0.398 µM (active) in assay [3], greater than 46 µM in assay [6] and greater than 9.22 µM in assay [7]. The activity change, negative = inhibition is -6.55% in [2] and -1.3% in [4]. In [5], the activity, negative = inhibition was 10.2%. Further, the Potency entry in assay [8] and in assay [9] was “inactive” in each case.
Turning to `O=C(O)c1cc(=O)[nH]c(SCc2ccccc2)n1`, the Potency is greater than 11.4 µM in [1], greater than 46 µM in [6] and greater than 9.22 µM in assay [7]. For the same compound, the results for the activity change, negative = inhibition in assay [2] and in assay [4] were 12.1% and -27.5%, respectively. Further, the Potency result in [3], in assay [8] and in assay [9] was “inactive” in each case. For the same compound, the activity, negative = inhibition in assay [5] is 0.79%.
In the case of `N#C/C(=C\Nc1ccccn1)C(=O)C1CC1`, the Potency in [1] was greater than 11.4 µM; in [3], 1.26 µM (active); in assay [6], greater than 46 µM; in assay [7], greater than 9.22 µM. In addition, the activity change, negative = inhibition is 7.75% in assay [2] and 5.1% in assay [4]. The activity, negative = inhibition in assay [5] was 1.86%. Further, the Potency result in assay [8] and in [9] was “inactive” each time.
With `C/C(CC/C(C)=N/O)=N/O`, the Potency was greater than 11.4 µM in assay [1], greater than 46 µM in [6] and greater than 9.22 µM in [7]. Further, the values for the activity change, negative = inhibition in assay [2], in [3] and in assay [4] were 4.13%, -12.6% [at 2.29 µM] and 2.59%, respectively. Besides, the activity, negative = inhibition in assay [5] was -4.99%. Further, the Potency result in assay [8] and in [9] was “inactive” throughout.
As for `Cc1cc(=O)oc2c(OS(C)(=O)=O)c(OS(C)(=O)=O)ccc12`, the Potency in assay [1] was greater than 11.4 µM; in assay [3], 0.794 µM (active); in assay [6], greater than 46 µM; in assay [7], greater than 9.22 µM. Also, the values for the activity change, negative = inhibition in assay [2] and in assay [4] were -3.34% and 5.12%, respectively. For the same compound, in assay [5], the activity, negative = inhibition is 4.16%. For the same compound, the Potency result in assay [8] and in [9] was “inactive” throughout.
On to `NCCCc1ccc2oc3ccccc3c2c1`, for which the Potency is greater than 11.4 µM in [1], 0.0316 µM (active) in assay [3], greater than 46 µM in [6] and greater than 9.22 µM in [7]. Besides, the results for the activity change, negative = inhibition in [2] and in assay [4] were 19.9% and 14.4%, respectively. The activity, negative = inhibition in [5] was 0.365%. The Potency entry in assay [8] and in assay [9] was “inactive” each time.
